Experiment [1] in a line: qHTS assay to identify small molecule antagonists of the androgen receptor (AR) signaling pathway using the MDA cell line in the presence of 0.5 nM R1881 - cell viability counter screen (AID 1259242). Also: nearly all actives have a fitted effect of over 45% in size. A digest of the protocol:
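Live-cell protease fluorescence, CellTiter-Fluor, 30 min at 37C. Cells: MDA-kb2, 3,000/well, preincubated 5 hr. Compounds plus 0.5 nM R1881 final, 16 hr, 37C, 0% CO2.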
A general note: In qHTS, concentration-response curves come from the screen itself.

The target in experiment [2] is Estrogen receptor (Homo sapiens) (UniProt P03372). Nature of the experiment: qHTS assay to identify small molecule antagonists of the estrogen receptor alpha (ER-alpha) signaling pathway using the BG1 cell line in the presence of 0.1 nM 17-beta-estradiol (AID 1259244). Also: nearly all actives have a fitted effect of over 50% in size. An outline of the steps:
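Luminescence after ONE-Glo (30 min, room temperature) measured ERE-luciferase activity in VM7Luc4E2 cells treated 22 h with compound and 0.1 nM final 17beta-estradiol as stimulator.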

Experiment [3] can be described thus: qHTS assay to identify small molecule HDAC inhibitors (AID 1259364). Also: potency is read from the fitted curve at half-maximal effect.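 Also: wild-type HCT-116 cells with endogenous class I/II HDAC activity; nearly all actives have a fitted effect of over 45% in size.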 A digest of the protocol:
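HCT-116 (wild type), 1,500 cells/well, overnight; compound 2 hr 37C 5% CO2; HDAC-Glo I/II reagent 30 min RT; luminescence readout.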

Experiment [4] can be described thus: qHTS assay to identify small molecule HDAC inhibitors - cell viability counter screen (AID 1259365). Also: series mostly up to about 92 µM; nearly all actives have a fitted effect of over 50% in size. An outline of the steps:
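Wild-type HCT-116 cells were seeded at 1,500 per well, incubated overnight at 37 C, then exposed to compounds in DMSO for 2hr. Viability was read by CellTiter-Glo luminescence after 30min at room temperature.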

Experiment [5] can be described thus: qHTS assay to identify small molecule agonists of the sonic hedgehog signaling (Shh) pathway - cell viability counter screen (AID 1259366). Also: nearly all actives have a fitted effect of over 50% in size. An outline of the steps:
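NIH/3T3-derived 3T3 Gli1-Luc cells (stable Gli1-responsive firefly luciferase reporter) were seeded, rested 4 hr at 37 C/5% CO2, then exposed to compounds in DMSO for 24 hr; viability was read by CellTiter-Fluor fluorescence in the same wells.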

A short description of experiment [6]: qHTS assay to identify small molecule antagonists of the sonic hedgehog signaling (Shh) pathway - cell viability counter screen (AID 1259367). Also: nearly all actives have a fitted effect of over 55% in size. An outline of the steps:
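Viability was read by CellTiter-Fluor fluorescence in the same wells, reagent added 23 hr into compound treatment and incubated 1 hr at 37C. The 3T3 Gli1-Luc reporter cells (2,000/well) received conditioned medium after compound and ran 24 hr.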

A short description of experiment [7]: qHTS assay to identify small molecule agonists of the sonic hedgehog signaling (Shh) pathway (AID 1259368; calls by dose curve; also: series mostly up to about 92 µM; nearly all actives have a fitted effect of over 15% in size). An outline of the steps: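 Read-out: firefly luciferase luminescence from a Gli1 response element reporter stably integrated in NIH/3T3-derived 3T3Gli1-Luc cells, measured 30 min at room temperature after reagent addition. Compound exposure lasted 24 hr at 37 C, 5% CO2.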

A short description of experiment [8]: qHTS assay to identify small molecule antagonists of the sonic hedgehog signaling (Shh) pathway (AID 1259369; calls by dose curve; also: nearly all actives have a fitted effect of over 45% in size). A digest of the protocol:
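Luminescence readout: firefly Luc under Gli1 response element in 3T3Gli1-Luc cells (NIH/3T3 clone). Antagonist mode, stimulation by conditioned medium; compound exposure 24hr at 37 C, 5% CO2.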

Experiment [9] concerns the target Estrogen receptor beta (Homo sapiens) (UniProt Q92731). Nature of the experiment: qHTS assay to identify small molecule antagonists of the estrogen receptor beta (ER-beta) signaling pathway (AID 1259378; active = well fitted inhibition curve with a large enough effect in the signal ratio in the repeat runs, not every such curve was filed as active; the % refers to the signal ratio). A digest of the protocol: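 Antagonist mode: compounds added to beta-lactamase reporter HEK293T ER-beta-UAS cells stimulated with E2 (1nM final), 16 hr at 37C. LiveBLAzer B/G FRET substrate, 2 hours room temperature, fluorescence read-out.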

Experiment [10] is described as follows: qHTS assay to identify small molecule agonists of the androgen receptor (AR) signaling pathway in the presence of an antagonist - cell viability counter screen (AID 1259379).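 Also: MDA-kb2 human breast cancer cells carrying an MMTV luciferase reporter; series mostly up to about 92 µM; nearly all actives have a fitted effect of over 25% in size.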 A digest of the protocol:
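Viability counter screen: CellTiter-Fluor fluorescence, measured in the same wells as the luciferase read-out. MDA-kb2 cells, 3,000/well, with nilutamide at 3.0uM final and compounds at 15 concentrations, 16 hr at 37C, 0% CO2.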

The nature of experiment [11]: qHTS assay to identify small molecule agonists of the estrogen receptor beta (ER-beta) signaling pathway - cell viability counter screen (AID 1259380). Also: nearly all actives have a fitted effect of over 30% in size. An outline of the steps: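 Luminescence read-out (CellTiter-Glo, 30 min, room temp) taken in the same wells as the beta-lactamase reporter assay; ER-beta-UAS-bla HEK293T cells exposed to DMSO-dissolved compounds for 16 hr at 37C in 2% charcoal-stripped FBS medium.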

The nature of experiment [12]: qHTS assay to identify small molecule antagonists of the estrogen receptor beta (ER-beta) signaling pathway - cell viability counter screen (AID 1259382). Also: series mostly up to about 92 µM; nearly all actives have a fitted effect of over 55% in size. An outline of the steps: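 Luminescent ATP read-out (CellTiter-Glo, 30 min, RT) taken in the same wells as the bla reporter assay. HEK293T ER-beta-UAS-bla cells in 2% charcoal-stripped FBS were exposed to compounds with 1nM E2 for 16 hr at 37C.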

Experiment [13] addresses Estrogen receptor (Homo sapiens) (UniProt P03372). Nature of the experiment: qHTS assay to identify small molecule agonists of the estrogen receptor alpha (ER-alpha) signaling pathway in the presence of an antagonist (AID 1259383; calls by dose curve; also: top concentration of the series differs between compounds; nearly all actives have a fitted effect of over 15% in size). A digest of the protocol: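 Luciferase luminescence (ONE-Glo, 30min at room temperature) measured in VM7Luc4E2 cells after 22hr compound exposure at 15 concentrations, with 10.0nM ICI-182,780 final present; cells express endogenous ER-alpha and carry four EREs upstream of luciferase.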

Experiment [14] is described as follows: qHTS assay to identify small molecule agonists or antagonists of the thyroid stimulating hormone receptor (TSHR) signaling pathway - wild type cell line counter screen (AID 1259384; calls by dose curve). A digest of the protocol:
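Counter screen in untransfected Hek293: compounds (15-point titration, triplicate) plus phosphodiesterase inhibitor Ro20-1724 added after 18 h plating; 30 min RT. Intracellular cAMP via competitive d2/cryptate immunoassay, 1 h incubation.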

Experiment [15] has as its target Thyrotropin receptor (Homo sapiens) (UniProt P16473). Nature of the experiment: qHTS assay to identify small molecule antagonists of the thyroid stimulating hormone receptor (TSHR) signaling pathway (AID 1259385; calls by dose curve; also: nearly all actives have a fitted effect of over 20% in size). An outline of the steps: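 Antagonist mode: compound-treated TSHR-expressing HEK293 cells were stimulated with 1.5 ng/mL TSH (final) in presence of Ro20-1724 for 30 min at RT. HTRF cAMP detection after 1 h; each compound tested at 15 concentrations, triplicate.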

The nature of experiment [16]: qHTS assay to identify small molecule agonists of the estrogen receptor alpha (ER-alpha) signaling pathway in the presence of an antagonist - cell viability counter screen (AID 1259386).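 Also: series mostly up to about 92 µM; cells exposed to compounds for 22 h at 37 °C before the viability read; nearly all actives have a fitted effect of over 30% in size.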 A digest of the protocol:
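Read-out: CellTiter-Fluor fluorescence after 1hr reagent incubation, measured in the same wells as the luciferase readout. VM7Luc4E2 cells were exposed to 15 compound concentrations with 10.0nM ICI-182,780 for 22hr at 37C.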

Experiment [17] addresses Estrogen receptor beta (Homo sapiens) (UniProt Q92731). Nature of the experiment: qHTS assay to identify small molecule agonists of the estrogen receptor beta (ER-beta) signaling pathway (AID 1259377; active = well fitted activation curve with a large enough effect in the signal ratio in the repeat runs, not every such curve was filed as active; the % refers to the signal ratio). A digest of the protocol:
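ER-beta-UAS-bla HEK293T (GripTite) cells carrying a UAS-driven beta-lactamase reporter, in medium with 2% charcoal-stripped FBS, were exposed to compounds for 16 hr at 37C; LiveBLAzer B/G FRET substrate was then added and fluorescence read after 2 hours at room temperature.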

We go through eight molecules from PubChem BioAssay (Tox21).

Values without a mark were called inactive. Records with an inconclusive call do not appear. The source made the active and inactive calls. Unless noted, calls follow the shape of the dose curve; as a rule, active = well fitted curve in the direction sought with a large enough effect in the repeat runs; inconclusive = weak or mixed curves; inactive = no such curve, though single readings can be large; an effect the other way counts as inactive or inconclusive.

Chain of Estrogen receptor beta (Homo sapiens) (Q92731 whole entry, looked up): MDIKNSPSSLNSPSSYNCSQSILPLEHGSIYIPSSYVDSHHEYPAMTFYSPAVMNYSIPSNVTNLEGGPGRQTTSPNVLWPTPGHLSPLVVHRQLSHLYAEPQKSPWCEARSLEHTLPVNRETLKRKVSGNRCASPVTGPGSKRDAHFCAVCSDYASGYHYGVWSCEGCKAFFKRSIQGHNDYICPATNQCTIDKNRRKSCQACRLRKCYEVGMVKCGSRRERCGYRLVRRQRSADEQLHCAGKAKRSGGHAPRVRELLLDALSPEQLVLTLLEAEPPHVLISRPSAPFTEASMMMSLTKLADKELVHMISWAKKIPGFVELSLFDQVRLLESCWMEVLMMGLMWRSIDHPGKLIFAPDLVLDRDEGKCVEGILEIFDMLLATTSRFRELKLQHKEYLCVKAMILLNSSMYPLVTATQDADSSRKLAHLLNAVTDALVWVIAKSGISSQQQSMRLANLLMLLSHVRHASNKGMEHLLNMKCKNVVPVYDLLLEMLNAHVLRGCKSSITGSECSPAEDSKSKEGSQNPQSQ
Chain of Estrogen receptor (Homo sapiens) (P03372 whole entry, looked up): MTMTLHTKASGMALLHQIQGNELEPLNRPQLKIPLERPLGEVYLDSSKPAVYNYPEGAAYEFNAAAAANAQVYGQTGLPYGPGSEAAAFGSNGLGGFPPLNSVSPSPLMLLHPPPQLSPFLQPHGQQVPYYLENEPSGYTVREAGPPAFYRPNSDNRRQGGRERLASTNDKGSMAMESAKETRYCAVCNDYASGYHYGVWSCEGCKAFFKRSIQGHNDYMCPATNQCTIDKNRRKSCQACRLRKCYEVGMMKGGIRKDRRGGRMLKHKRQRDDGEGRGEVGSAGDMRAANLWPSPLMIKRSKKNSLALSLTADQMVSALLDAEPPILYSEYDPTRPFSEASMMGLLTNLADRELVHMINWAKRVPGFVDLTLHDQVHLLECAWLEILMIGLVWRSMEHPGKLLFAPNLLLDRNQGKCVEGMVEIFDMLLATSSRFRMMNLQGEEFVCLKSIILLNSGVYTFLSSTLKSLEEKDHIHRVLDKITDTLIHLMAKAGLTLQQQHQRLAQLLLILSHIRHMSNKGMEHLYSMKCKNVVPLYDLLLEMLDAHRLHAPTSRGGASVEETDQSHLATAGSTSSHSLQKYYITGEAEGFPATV
Chain of Thyrotropin receptor (Homo sapiens) (P16473 whole entry, looked up): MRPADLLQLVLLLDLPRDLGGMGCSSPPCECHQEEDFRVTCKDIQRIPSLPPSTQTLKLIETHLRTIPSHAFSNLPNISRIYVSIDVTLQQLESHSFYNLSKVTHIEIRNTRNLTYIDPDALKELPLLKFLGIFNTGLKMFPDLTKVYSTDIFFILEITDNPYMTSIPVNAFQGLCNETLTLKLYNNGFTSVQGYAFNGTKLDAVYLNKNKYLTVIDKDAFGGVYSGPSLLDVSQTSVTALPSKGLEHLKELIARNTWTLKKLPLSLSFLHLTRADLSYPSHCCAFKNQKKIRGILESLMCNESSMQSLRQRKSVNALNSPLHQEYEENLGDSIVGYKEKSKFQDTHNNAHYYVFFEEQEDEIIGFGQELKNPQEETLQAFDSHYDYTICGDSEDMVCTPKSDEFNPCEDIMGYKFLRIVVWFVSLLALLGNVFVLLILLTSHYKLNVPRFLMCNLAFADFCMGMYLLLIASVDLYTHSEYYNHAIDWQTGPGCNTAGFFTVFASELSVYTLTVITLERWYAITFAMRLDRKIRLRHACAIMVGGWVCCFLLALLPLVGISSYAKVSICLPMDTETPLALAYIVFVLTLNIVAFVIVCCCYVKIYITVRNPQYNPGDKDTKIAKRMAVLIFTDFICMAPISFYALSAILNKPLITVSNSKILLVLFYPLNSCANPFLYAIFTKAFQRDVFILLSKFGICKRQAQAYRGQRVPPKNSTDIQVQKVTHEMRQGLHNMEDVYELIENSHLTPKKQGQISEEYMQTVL

In the case of `CCOC(=O)NCCC[Si](OCC)(OCC)OCC`, the result in experiment [1], in experiment [4], in experiment [12] and in experiment [14] was inactive. In addition, the Potency entry in experiment [2], in [3], in experiment [5], in experiment [6], in experiment [7] and in experiment [8] was “inactive” throughout. In addition, the Potency entry in experiment [9], in [10], in experiment [11], in experiment [13], in experiment [15] and in experiment [16] was “inactive” throughout.

Turning to `CC/C=C\CCOC(=O)C(C)C`, the outcome in experiment [1], in [4] and in [12] was inactive. In addition, the Potency result in experiment [2], in [3], in [5], in [6], in experiment [7] and in [8] was “inactive” in each case. The Potency entry in experiment [10], in [11], in experiment [13] and in experiment [16] was “inactive” throughout.

As for `NNS(=O)(=O)c1ccc(Oc2ccc(S(=O)(=O)NN)cc2)cc1`, the outcome in experiment [1], in [4], in experiment [12] and in [14] was inactive. The Potency entry in [2], in experiment [3], in [5], in experiment [6], in [7] and in experiment [8] was “inactive” in each case. The Potency entry in experiment [9], in [10], in experiment [11], in experiment [13], in experiment [15] and in [16] was “inactive” throughout.

In the case of `Cc1ccc(C)c(N)c1`, the outcome in experiment [1], in [17], in experiment [12] and in experiment [14] was inactive. The Potency result in experiment [2], in experiment [3], in [5], in experiment [6], in experiment [7] and in experiment [8] was “inactive” throughout. The Potency entry in experiment [10], in experiment [11], in experiment [13] and in experiment [16] was “inactive” each time.

Consider `O=C1CCCCC1C1CCCCC1` (configuration not stated), for which the outcome in experiment [1], in experiment [4], in [12] and in experiment [14] was inactive. The Potency entry in [2], in [3], in experiment [5], in experiment [6], in experiment [7] and in experiment [8] was “inactive” each time. Further, the Potency entry in [10], in [11], in experiment [13] and in experiment [16] was “inactive” throughout.

In the case of `CCCCNC(=S)NCCCC`, the outcome in experiment [1] and in [4] was inactive. Also, the Potency entry in [2], in [3], in experiment [6], in experiment [8], in experiment [10] and in [11] was “inactive” each time. Moreover, the Potency result in experiment [13] and in experiment [16] was “inactive” throughout.

Regarding `CCOc1ccc2nc(N)sc2c1`, the outcome in experiment [1], in [4] and in experiment [12] was inactive. Also, the Potency entry in [2], in experiment [5], in experiment [6], in [7], in experiment [8] and in experiment [10] was “inactive” in each case. Moreover, the Potency entry in [13] and in [16] was “inactive” in each case. Also, the Potency in experiment [3] was 24.1 µM (active).

In the case of `COc1ccc(Nc2ccc(OC)cc2)cc1`, the outcome in [1], in experiment [4] and in experiment [12] was inactive. In addition, the Potency entry in [2], in experiment [5], in [6], in experiment [7], in [8] and in experiment [11] was “inactive” in each case. Further, the Potency result in [13] and in experiment [15] was “inactive” each time. Also, the Potency in experiment [3] is 27.8 µM (active).
